# The list is not random: actives were taken first. Their share in the collection is about 3.3%.
# BoNT-A LC inh2: inhibitors of Botulinum neurotoxin A light chain protease. inhibition, % at 10 µM. 360,000 tested, 0.17% active. multiplex microsphere protease substrate cleavage, flow cytometry
# Autofluor counter: flagged as autofluorescent in microsphere protease counterscreen. compound autofluorescence counterscreen, microsphere flow cytometry; active compounds read high. fluorescence intensity (no concentration beside the values). 360,000 tested, 3.1% active. AID 624483; in the data active = fluorescence intensity above about 16000; inconclusive = no clear call, values can overlap the other calls
# SSB-PriA inh: inhibitors of Klebsiella pneumoniae PriA binding to SSB C-terminal tail; AlphaScreen SSBct-PriA binding, biotinylated peptide; inhibition, % at 33 µM; 430,000 tested, 0.6% active; in the data active = inhibition mostly above about 37%, no sharp cut-off; inactive = mostly below about 20%
# MazF activator: activators of E. coli MazEF toxin-antitoxin RNase; P0AE70; FAM/BHQ RNA-DNA oligo cleavage fluorescence, 5 h; activation, % at 20 µM; 350,000 tested, 0.32% active; AID 504720; in the data active = activation above about 50%
# Target sequence (P0AE70 whole entry, looked up): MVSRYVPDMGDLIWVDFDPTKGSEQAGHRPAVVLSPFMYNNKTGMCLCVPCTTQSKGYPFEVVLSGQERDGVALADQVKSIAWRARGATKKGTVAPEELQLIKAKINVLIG
# BoNT F protease: blocks Botulinum neurotoxin F light chain protease. 360,000 tested, 0.22% active. Multiplex microsphere protease cleavage assay, flow cytometry. inhibition, % at 10 µM; in the data active = inhibition above about 35%, passing the limit was not always enough; inconclusive = no clear call, values can overlap the other calls
# Anthrax LF prot: anthrax lethal factor protease inhibition | multiplex microsphere protease cleavage assay, LF | inhibition, % at 10 µM | 360,000 tested, 0.12% active
# Numbers stand for hits; 0 = inactive; ? = inconclusive; - = no result shown. Cut-off read from the data, not from the text of the source, unless noted: active = inhibition above about 30%; inconclusive = no clear call, values can overlap the other calls; inactive = below that.
SMILES,BoNT-A LC inh2,Autofluor counter,SSB-PriA inh,MazF activator,BoNT F protease,Anthrax LF prot
CCOC(=O)c1c(C)n(C)c2ccc(OCC(O)Cn3nc(C)cc3C)cc12 (configuration not stated),0,16244,0,0,0,0
COc1ccc([C@H](CNC(=O)Nc2cccc(C)c2)N2CCN(C)CC2)cc1,-,-,0,-,-,-
O=S(Cc1ccc(Cl)cc1)CC(O)(c1ccccc1)c1ccccc1 (configuration not stated),0,0,0,0,0,0
CCc1ccc(CNc2ccc3c(c2)ncn3C)cc1,0,21662,0,0,0,0
Clc1ccc(CSc2ccc(-c3ccccn3)nn2)cc1,0,0,0,0,0,0
Cc1cc(C)n2nc3nc4c(cc3c2n1)CCCC4,?,19863,0,0,0,0
C#CCOC(=O)c1csc2nnsc12,?,21747,0,0,0,0
Cc1nc(C)c(C(=O)NCCNC(=O)c2ccc(NC(=O)C3CC3)cc2)s1,-,-,0,-,-,-
S=c1[nH]nc(-c2ccccc2)n1C1C=CCCC1 (configuration not stated),0,16741,0,0,0,0
CN(CCO)C(=O)CCC(=O)Nc1ccc(S(N)(=O)=O)cc1,0,17212,0,0,0,0
CCc1nnc(SCCSc2nnc(CC)n2N)n1N,0,0,0,0,0,0
CCCN(CCC)S(=O)(=O)c1ccc(NC(=O)COc2ccccc2)cc1,?,16179,0,0,0,0
O=C(Nc1cnn([C@H]2CCOC2)c1)c1ccc2[nH]ccc2c1,-,-,0,-,-,-
CCOC(=O)C1CCCN(C(=O)c2ccc(OC)cc2)CC1 (configuration not stated),0,0,-,-,0,0
O=C(NCc1ccc(OC(F)(F)F)cc1)c1coc(NC(=O)c2cnccn2)n1,-,-,0,-,-,-
c1ccc2c(CSc3nnc(-c4ccncc4)o3)cccc2c1,0,23894,0,0,0,0
COc1ccc(NS(=O)(=O)c2ccc(NC(=O)Cc3cccs3)cc2)cc1,0,0,0,0,0,0
COc1ccc(C2=NOC(C(=O)NCCN3CCOCC3)C2)cc1 (configuration not stated),0,21268,0,0,0,0
CC1([N+](=O)[O-])COP(=O)(Nc2cccc(Br)c2)OC1 (configuration not stated),0,16672,0,0,0,0
N#Cc1nc(-c2ccco2)oc1N1CCN(c2cccc(Cl)c2)CC1,0,0,50,0,0,0
CCOc1cc(NC(=S)Nc2ccccc2OC)c(OCC)cc1NC(=O)c1ccccc1C,0,16184,0,0,0,0
CCCCN1C(=O)CCc2cc(NC(=O)COc3ccccc3OC)ccc21,-,-,0,-,-,-
CC(C)CCNC(=O)C(=O)NCCC1=CCCCC1,0,0,0,0,0,0
Cc1nc(SCC(=O)c2cc(C)n(-c3ccc(Cl)c(C(F)(F)F)c3)c2C)c2cc(-c3ccccc3)sc2n1,-,-,0,-,-,-
CC(=O)N1CCN(C(=O)Cc2csc(Nc3cccc(Cl)c3)n2)CC1,-,-,0,-,-,-
SMILES,BoNT-A LC inh2,Autofluor counter,SSB-PriA inh,MazF activator,BoNT F protease,Anthrax LF prot
Cn1c(=O)n(-c2cccc(Cl)c2)c(=O)c2c3c(sc21)COC(C)(C)C3,0,17764,0,0,0,0
O=C(NC1CCCCC1)N1CCC(c2nc3ccccc3[nH]2)CC1,0,22032,0,0,0,0
Cc1cc(C)c(C#N)c(Oc2ccccc2)n1,0,0,0,0,0,0
CCOC(=O)c1nnn(-c2nonc2N)c1CN1CCc2ccccc2C1,0,20264,0,0,0,0
CC(C)n1cnc(S(=O)(=O)NCc2cncc(-c3cccs3)c2)c1,-,-,0,-,-,-
COCCn1c(C)cc2c(c1=O)C(c1ccccc1F)C(C#N)=C(N)O2 (configuration not stated),0,20039,0,0,0,0
O=C(Nc1ccsc1-c1nc(C2CC2)no1)[C@H]1CCOC1,-,-,0,-,-,-
COc1ccc(-n2c(SCC(N)=O)nnc2-c2ccccc2F)cc1,0,16562,0,0,0,0
CCOc1ccc(C(=O)NC(=S)Nc2ccc(N3CCC(C)CC3)cc2)cc1[N+](=O)[O-],0,0,0,0,39,0
CCCCCNC(=O)CN(c1ccc2c(c1)OCO2)S(C)(=O)=O,0,20699,0,0,0,0
COC(=O)Cn1c2ccc(F)cc2c2nc(C)sc21,0,22219,0,0,0,0
O=C(c1ccccc1)N1CCCc2cc(NS(=O)(=O)CCOc3ccccc3)ccc21,-,-,35,-,-,-
CCc1ccc(C(=O)NC2CCCCC2)s1,0,20340,0,0,0,0
COc1ccc(C2=NOC(C(=O)N3CCCCCC3)C2)cc1OC (configuration not stated),0,0,0,0,0,0
CC1=C(C(=O)OC(C)C)C(c2ccc(F)cc2)NC(=O)N1 (configuration not stated),0,16191,0,0,0,0
COc1ccc(CNC(=O)N2CCSC2c2cccc(F)c2)cc1OC (configuration not stated),-,-,0,-,-,-
Cc1cc(Nc2cccc(C(=O)O)c2)c2ccc(C(F)(F)F)cc2n1,-,-,0,-,-,-
Cc1ccc(NC(=O)c2ccc(NCC3CCCO3)c([N+](=O)[O-])c2)cc1Cl (configuration not stated),0,0,0,267,0,0
CCOC(=O)Cc1csc(NC(=O)CSc2nnc3ccccn23)n1,0,0,0,0,0,0
CCOC(=O)COc1ccc2ccccc2c1/C=C/[N+](=O)[O-],0,0,0,0,0,0
C/C(=N\NC(=O)Cc1csc(N2CCOCC2)n1)c1ccccc1,?,21300,-,0,0,0
COC(=O)Cn1c(=NC(=O)CSCC(=O)NC2CCCCC2)sc2cc(OC)ccc21,0,0,0,0,0,0
CS(=O)(=O)Nc1ccc(C(=O)NC2CCCC2)cc1,0,20262,0,0,0,0
CCOC(=O)N1CCN(c2c([N+](=O)[O-])c(=O)n(-c3ccccc3)c3ccccc23)CC1,-,-,0,-,-,-
CC(C)(C)C(=O)OCc1cn(-c2ccccc2)nn1,0,0,0,0,0,0
SMILES,BoNT-A LC inh2,Autofluor counter,SSB-PriA inh,MazF activator,BoNT F protease,Anthrax LF prot
Cc1ccc(NC(=O)c2ccc3c(c2)C(=O)N(CC2CCCO2)C3=O)cc1C (configuration not stated),0,0,0,0,0,0
O=C1NC(c2ccccc2)=C(c2nc3ccccc3s2)C(c2ccc(O)cc2)N1 (configuration not stated),0,21586,0,0,0,0
Cc1ccc(-c2[nH]nc3c2C(c2cccnc2)C(C#N)=C(N)O3)cc1 (configuration not stated),?,23057,0,0,0,0
COC(=O)c1ccc(S(=O)(=O)N(CCc2cccs2)Cc2ccoc2)cc1,-,-,0,-,-,-
CCCC(=O)Nc1ccc2c(c1)C(=O)N(CCC(=O)O)C2=O,0,0,0,0,0,0
CSc1nc2ccc3nc(NC(=O)CCSc4ccccc4)sc3c2s1,-,-,0,-,-,-
O=C(N/N=C/c1ccco1)/C(=C/c1cccc([N+](=O)[O-])c1)NC(=O)c1ccccc1,0,22258,-,0,0,0
CCOC(=O)c1ccccc1NC(=O)CSc1nnc(Cc2ccc(OC)cc2)n1-n1cccc1,-,-,0,-,-,-
COc1ccc(C2SCC(=O)Nc3c2c(C)nn3C2CCOC(C)(C)C2)cc1OC (configuration not stated),?,23587,0,0,0,0

# High-throughput results from PubChem.
